From PubChem BioAssay (NCI)
The panel holds about 79,000 compounds, 15% with a hit somewhere; the sample as a whole holds those more often. Values without a mark were called inactive. The source made the active and inactive calls. Rule as the data show it: active = growth inhibition above about 70%; inactive = the rest.

Experiments:
[1] = NCI Yeast Anticancer Drug Screen. Data for the rad50 strain (AID 155);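 also: 0% = growth of vehicle-only cultures of the same strain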; settings: S. cerevisiae rad50 strain growth inhibition, hits give high values
Outline: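 Compounds were tested on a yeast strain with an engineered DNA damage repair alteration; the reported value is growth inhibition normalised to vehicle treatment.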

[2] = NCI Yeast Anticancer Drug Screen. Data for the mec2-1 strain (AID 157); settings: S. cerevisiae mec2-1 strain, hits give high values
Outline: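 Readout is yeast growth inhibition, normalised to vehicle-treated controls, in the mec2-1 strain exposed to compound.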

[3] = NCI Yeast Anticancer Drug Screen. Data for the sgs1 mgt1 strain (AID 161);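 also: 0% = growth of cultures given vehicle only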; settings: S. cerevisiae sgs1 mgt1 strain, hits give high values
Outline: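 Compounds are added to genetically altered yeast, and growth is compared with cultures given vehicle alone to give percent inhibition.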

[4] = NCI Yeast Anticancer Drug Screen. Data for the cln2 rad14 strain (AID 165);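 also: 0% = growth equal to vehicle treated cultures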; settings: S. cerevisiae cln2 rad14 strain, hits give high values
Outline: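 Relative to vehicle controls, growth inhibition of compound-treated cln2 rad14 yeast was recorded.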

[5] = NCI Yeast Anticancer Drug Screen. Data for the bub3 strain (AID 167); settings: S. cerevisiae bub3 mutant strain, hits give high values
Outline: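 Growth of a checkpoint-deficient yeast mutant is measured after compound exposure. Values represent inhibition relative to vehicle.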

[6] = NCI Yeast Anticancer Drug Screen. Data for the mlh1 rad18 strain (AID 175); settings: S. cerevisiae mlh1 rad18 strain growth inhibition, hits give high values
Outline: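 Test agents were incubated with a yeast strain of defined genotype (DNA damage repair defect). Inhibition of growth was derived by comparison with vehicle-exposed cultures.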

[7] = at 5.0 µM (retest, dose inferred, filed as 0.5)
[8] = at 50.0 µM (retest, dose inferred, filed as 5.0)

Compound	growth inhibition [1, 7]	growth inhibition [1, 8]	growth inhibition ([1]; at 50.0 µM)	growth inhibition [2, 7]	growth inhibition [2, 8]	growth inhibition ([2]; at 50.0 µM)	growth inhibition [3, 7]	growth inhibition [3, 8]	growth inhibition ([3]; at 50.0 µM)	growth inhibition [4, 7]	growth inhibition [4, 8]	growth inhibition ([4]; at 50.0 µM)	growth inhibition [5, 7]	growth inhibition [5, 8]	growth inhibition ([5]; at 50.0 µM)	growth inhibition [6, 7]	growth inhibition [6, 8]	growth inhibition ([6]; at 50.0 µM)
CCCCCc1cccc(CC(=O)OCC)n1	-161%	-149%	-14.7%	-50%	-57%	-15.3%	-66%	-69%	-12.7%	-58%	-80%	26.9%	-66%	-42%	-12.3%	-127%	-132%	-6.15%
CCOC(=O)Cc1[nH]c(C(=O)c2ccccc2)cc1C(=O)c1ccccc1	20%	87% (active)	-44.6%	11%	81% (active)	-9.35%	-1%	88% (active)	-36.1%	7%	97% (active)	5%	-2%	97% (active)	-24.4%	17%	89% (active)	-42.9%
Cc1ccc(S(=O)(=O)Nc2ccc(C)cc2C)cc1	-3%	96% (active)	85.5% (active)	-6%	96% (active)	54%	-2%	97% (active)	55.4%	-3%	83% (active)	32.8%	-1%	95% (active)	63.4%	-2%	95% (active)	75.2% (active)
COC(=O)[C@]1(C)CCCC2(C)C3=C(CCC21)CC1(CC3)SCCS1 (stereo not given in full)	12%	92% (active)	85.4% (active)	41%	94% (active)	91.3% (active)	29%	93% (active)	87.6% (active)	46%	96% (active)	86.4% (active)	56%	95% (active)	86.5% (active)	18%	95% (active)	85.7% (active)
Brc1c2nc3ccccc3nc2n2ccc3ccccc3c12	-37%	59%	47.8%	-11%	86% (active)	43%	-18%	78% (active)	54.5%	-14%	83% (active)	44.1%	-37%	83% (active)	21%	-38%	69%	59.5%
Cc1ccc(OS(=O)(=O)c2ccc(Br)cc2)cc1	2%	5%	-6%	-16%	10%	0.05%	8%	19%	-3.65%	9%	6%	-1%	16%	41%	-7%	3%	31%	12.7%
CCCCCCCCN(CCCCCCCC)Cc1ccc(Br)cc1	98% (active)	99% (active)	99.2% (active)	96% (active)	100% (active)	99.5% (active)	99% (active)	99% (active)	99.5% (active)	97% (active)	99% (active)	99% (active)	96% (active)	99% (active)	99.2% (active)	97% (active)	99% (active)	99.5% (active)
O=C(O)/C=C\c1cc2ccccc2c2ccccc12	13%	98% (active)	98.8% (active)	-11%	99% (active)	98.8% (active)	18%	98% (active)	98.4% (active)	11%	99% (active)	98.3% (active)	8%	99% (active)	98.5% (active)	18%	99% (active)	98.6% (active)
COc1cc(CSc2ccc(O)cc2)cc(OC)c1OC	-3%	34%	79.1% (active)	-18%	-16%	84.3% (active)	-24%	29%	84.9% (active)	-18%	4%	50%	-13%	21%	81.8% (active)	-5%	-4%	82.3% (active)
CS(=O)(=O)c1ccc(C[N+]23CN4CN(CN(C4)C2)C3)cc1	-9%	-2%	-8.25%	0%	13%	14.7%	-20%	-5%	-0.8%	-8%	-4%	43.4%	-4%	6%	-4.75%	-9%	-4%	1.85%
COC(=O)c1cc[nH]c(=O)c1	-150%	-166%	9.2%	-48%	-56%	12.2%	-62%	-68%	11.4%	-55%	-70%	-18.8%	-71%	-86%	0.55%	-138%	-122%	60.8%
CCOC(=O)OC(=S)N(C1CCCCC1)C1CCCCC1	4%	58%	50.5%	0%	90% (active)	16.6%	5%	76% (active)	50.8%	5%	58%	41.4%	-1%	77% (active)	61.9%	1%	85% (active)	60.8%
O=C1C=CC(=O)c2nc3ccccc3nc21	5%	98% (active)	85.3% (active)	2%	99% (active)	83.2% (active)	1%	98% (active)	50.6%	-1%	99% (active)	-16.7%	-1%	98% (active)	90.1% (active)	16%	97% (active)	91% (active)
O=C1c2cccc3cccc(c23)C1(Br)Br	36%	99% (active)	68%	20%	99% (active)	23.4%	45%	98% (active)	70.8% (active)	37%	95% (active)	56.1%	26%	97% (active)	55.6%	54%	99% (active)	67.8%
CCCCN1CCN(c2ccc([N+](=O)[O-])c3no[n+]([O-])c23)CC1	97% (active)	99% (active)	90.5% (active)	94% (active)	99% (active)	93.2% (active)	90% (active)	99% (active)	90.2% (active)	43%	98% (active)	88.2% (active)	58%	98% (active)	91.2% (active)	96% (active)	99% (active)	90.5% (active)
Cc1ccc(S(=O)(=O)CC2COC(CS(=O)(=O)c3ccc(C)cc3)CO2)cc1 (stereo not given)	2%	3%	-14.7%	1%	6%	33.7%	10%	-6%	3%	8%	5%	33.1%	2%	11%	66.4%	-2%	1%	28.8%
Oc1c(Cl)cc(Cl)cc1Br	-4%	83% (active)	90.2% (active)	5%	96% (active)	97.4% (active)	3%	72% (active)	96.7% (active)	0%	91% (active)	54.5%	-7%	78% (active)	84.7% (active)	-2%	91% (active)	88.1% (active)
CCCCCCCCCCCCNC(=O)c1cc[n+](Cc2ccc(Cl)c(Cl)c2)cc1	99% (active)	98% (active)	99.3% (active)	100% (active)	97% (active)	99.2% (active)	100% (active)	98% (active)	99.1% (active)	88% (active)	98% (active)	97.8% (active)	98% (active)	98% (active)	98.8% (active)	99% (active)	99% (active)	99% (active)
Nc1ncnc2nc(-c3ccc(C[P+](c4ccccc4)(c4ccccc4)c4ccccc4)cc3)[nH]c12	-6%	77% (active)	72% (active)	11%	43%	66.2%	0%	78% (active)	73.8% (active)	-10%	61%	62.6%	11%	61%	54.8%	-6%	83% (active)	69.8%
CN(C)C(=S)/N=c1\ssc(=S)n1C	2%	0%	86.7% (active)	2%	4%	27.4%	2%	-1%	90.7% (active)	1%	4%	72.1% (active)	-1%	-1%	87.8% (active)	0%	6%	84.8% (active)
